Residual activity data for eight compounds are collected here from ChEMBL document CHEMBL2218924, “A broad activity screen in support of a chemogenomic map for kinase signalling research and drug discovery” (Biochem J, 2013).

For experiment [1], the target named is Vascular endothelial growth factor receptor 3 (Homo sapiens) (UniProt P35916). The conditions noted are these: at 10 µM.
Experiment [2] addresses Tyrosine-protein kinase Fyn (Homo sapiens) (UniProt P06241). The conditions noted are these: at 1 µM.
Experiment [3] shares this target. The note with it: at 10 µM.
In experiment [4] the target is T1, Mitogen-activated protein kinase kinase kinase kinase 2 (Homo sapiens) (UniProt Q12851).
T1 sequence (whole entry): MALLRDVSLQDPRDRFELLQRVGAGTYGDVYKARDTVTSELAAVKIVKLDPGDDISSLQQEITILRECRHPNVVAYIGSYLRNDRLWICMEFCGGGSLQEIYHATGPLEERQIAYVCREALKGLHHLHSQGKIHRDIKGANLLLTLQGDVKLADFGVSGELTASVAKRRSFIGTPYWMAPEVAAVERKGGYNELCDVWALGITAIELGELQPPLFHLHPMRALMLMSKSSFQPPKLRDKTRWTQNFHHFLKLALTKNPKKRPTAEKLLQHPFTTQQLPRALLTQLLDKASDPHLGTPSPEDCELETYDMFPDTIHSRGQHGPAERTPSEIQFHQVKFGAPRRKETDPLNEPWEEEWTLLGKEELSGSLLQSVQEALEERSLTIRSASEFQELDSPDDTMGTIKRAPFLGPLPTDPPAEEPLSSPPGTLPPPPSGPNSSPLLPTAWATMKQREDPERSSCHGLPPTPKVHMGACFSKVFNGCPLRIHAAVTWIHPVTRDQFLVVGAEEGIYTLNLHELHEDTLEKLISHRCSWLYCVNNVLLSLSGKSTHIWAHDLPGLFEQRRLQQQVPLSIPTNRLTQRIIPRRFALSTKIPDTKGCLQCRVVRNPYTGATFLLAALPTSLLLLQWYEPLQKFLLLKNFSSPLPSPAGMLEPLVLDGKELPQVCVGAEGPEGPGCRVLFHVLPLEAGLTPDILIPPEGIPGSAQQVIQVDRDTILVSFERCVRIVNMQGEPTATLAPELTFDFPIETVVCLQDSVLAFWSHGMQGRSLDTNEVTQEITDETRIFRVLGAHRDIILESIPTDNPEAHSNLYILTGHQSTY
The conditions noted are these: at 1 µM.

Experiment [5] concerns the target T1, Mitogen-activated protein kinase kinase kinase kinase 2 (Homo sapiens). The note with it: at 10 µM.
Experiment [6] addresses G protein-coupled receptor kinase 5 (Homo sapiens) (UniProt P34947). The note with it: at 10 µM.
The target of experiment [7] is G protein-coupled receptor kinase 6 (Homo sapiens) (UniProt P43250). The note with it: at 10 µM.
Experiment [8] has as its target T2, Rhodopsin kinase GRK7 (Homo sapiens) (UniProt Q8WTQ7).
T2 sequence (whole entry): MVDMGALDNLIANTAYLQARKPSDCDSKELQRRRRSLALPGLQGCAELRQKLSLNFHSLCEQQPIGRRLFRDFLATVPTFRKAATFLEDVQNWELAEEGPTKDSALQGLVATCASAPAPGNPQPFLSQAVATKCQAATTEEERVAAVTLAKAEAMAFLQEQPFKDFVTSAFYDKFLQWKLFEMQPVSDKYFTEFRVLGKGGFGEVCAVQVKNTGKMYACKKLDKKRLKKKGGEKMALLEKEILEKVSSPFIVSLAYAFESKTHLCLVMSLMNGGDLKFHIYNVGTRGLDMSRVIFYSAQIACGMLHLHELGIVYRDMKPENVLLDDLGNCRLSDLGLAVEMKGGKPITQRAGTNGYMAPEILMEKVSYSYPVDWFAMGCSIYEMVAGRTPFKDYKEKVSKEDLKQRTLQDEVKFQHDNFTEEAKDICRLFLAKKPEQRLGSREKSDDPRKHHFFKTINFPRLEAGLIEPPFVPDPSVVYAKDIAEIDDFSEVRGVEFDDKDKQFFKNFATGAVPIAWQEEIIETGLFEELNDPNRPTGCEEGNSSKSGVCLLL
The conditions noted are these: at 1 µM.

The target of experiment [9] is T2, Rhodopsin kinase GRK7 (Homo sapiens). The note with it: at 10 µM.
The target in experiment [10] is Glycogen synthase kinase-3 beta (Homo sapiens) (UniProt P49841). The note with it: at 1 µM.
Experiment [11] has the same target. The note with it: at 10 µM.
In experiment [12] the target is Homeodomain-interacting protein kinase 1 (Homo sapiens) (UniProt Q86Z02). The note with it: at 1 µM.
The target is the same in experiment [13]. The note with it: at 10 µM.
For experiment [14], the target named is Homeodomain-interacting protein kinase 2 (Homo sapiens) (UniProt Q9H2X6). The conditions noted are these: at 1 µM.
Experiment [15] has the same target. The conditions noted are these: at 10 µM.
For experiment [16], the target named is Macrophage colony-stimulating factor 1 receptor (Homo sapiens) (UniProt P07333). The note with it: at 1 µM.
Experiment [17] has the same target. The note with it: at 10 µM.
Experiment [18] has as its target Glycogen synthase kinase-3 alpha (Homo sapiens) (UniProt P49840). The note with it: at 1 µM.
Experiment [19] shares this target. The note with it: at 10 µM.
Experiment [20] deals with Homeodomain-interacting protein kinase 3 (Homo sapiens) (UniProt Q9H422). The note with it: at 1 µM.

Structures are written as SMILES.

Sequence of Homeodomain-interacting protein kinase 2 (Homo sapiens) (Q9H2X6 whole entry, looked up): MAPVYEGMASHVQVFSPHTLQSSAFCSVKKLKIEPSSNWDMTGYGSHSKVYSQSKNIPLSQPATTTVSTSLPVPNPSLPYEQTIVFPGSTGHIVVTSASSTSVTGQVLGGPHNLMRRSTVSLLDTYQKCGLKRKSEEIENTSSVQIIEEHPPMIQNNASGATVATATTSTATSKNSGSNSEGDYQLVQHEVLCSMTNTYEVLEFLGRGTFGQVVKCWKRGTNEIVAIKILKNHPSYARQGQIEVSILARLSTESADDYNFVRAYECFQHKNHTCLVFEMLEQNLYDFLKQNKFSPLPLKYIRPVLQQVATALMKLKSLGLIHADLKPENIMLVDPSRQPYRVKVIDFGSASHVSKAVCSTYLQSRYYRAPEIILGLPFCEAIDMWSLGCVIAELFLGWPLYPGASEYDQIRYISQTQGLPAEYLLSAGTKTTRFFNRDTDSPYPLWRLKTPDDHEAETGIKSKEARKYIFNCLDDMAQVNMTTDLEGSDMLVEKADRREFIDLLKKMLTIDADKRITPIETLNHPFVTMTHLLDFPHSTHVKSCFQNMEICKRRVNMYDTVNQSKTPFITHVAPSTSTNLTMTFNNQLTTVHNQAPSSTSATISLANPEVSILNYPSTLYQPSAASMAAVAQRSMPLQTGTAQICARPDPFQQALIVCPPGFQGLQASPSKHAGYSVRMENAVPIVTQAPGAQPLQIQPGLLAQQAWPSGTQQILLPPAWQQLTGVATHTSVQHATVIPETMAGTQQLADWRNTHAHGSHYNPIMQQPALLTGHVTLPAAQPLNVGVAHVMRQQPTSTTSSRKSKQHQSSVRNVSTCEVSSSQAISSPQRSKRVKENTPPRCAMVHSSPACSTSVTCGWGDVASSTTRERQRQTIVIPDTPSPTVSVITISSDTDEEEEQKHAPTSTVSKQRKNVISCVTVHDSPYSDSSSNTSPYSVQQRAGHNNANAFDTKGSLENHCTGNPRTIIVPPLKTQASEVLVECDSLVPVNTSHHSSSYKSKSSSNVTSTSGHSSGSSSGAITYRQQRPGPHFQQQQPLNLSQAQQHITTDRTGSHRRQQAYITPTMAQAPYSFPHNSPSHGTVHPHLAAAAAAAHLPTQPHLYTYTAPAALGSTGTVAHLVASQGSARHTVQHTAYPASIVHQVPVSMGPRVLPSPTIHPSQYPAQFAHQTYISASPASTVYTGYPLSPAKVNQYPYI
Sequence of Macrophage colony-stimulating factor 1 receptor (Homo sapiens) (P07333 whole entry): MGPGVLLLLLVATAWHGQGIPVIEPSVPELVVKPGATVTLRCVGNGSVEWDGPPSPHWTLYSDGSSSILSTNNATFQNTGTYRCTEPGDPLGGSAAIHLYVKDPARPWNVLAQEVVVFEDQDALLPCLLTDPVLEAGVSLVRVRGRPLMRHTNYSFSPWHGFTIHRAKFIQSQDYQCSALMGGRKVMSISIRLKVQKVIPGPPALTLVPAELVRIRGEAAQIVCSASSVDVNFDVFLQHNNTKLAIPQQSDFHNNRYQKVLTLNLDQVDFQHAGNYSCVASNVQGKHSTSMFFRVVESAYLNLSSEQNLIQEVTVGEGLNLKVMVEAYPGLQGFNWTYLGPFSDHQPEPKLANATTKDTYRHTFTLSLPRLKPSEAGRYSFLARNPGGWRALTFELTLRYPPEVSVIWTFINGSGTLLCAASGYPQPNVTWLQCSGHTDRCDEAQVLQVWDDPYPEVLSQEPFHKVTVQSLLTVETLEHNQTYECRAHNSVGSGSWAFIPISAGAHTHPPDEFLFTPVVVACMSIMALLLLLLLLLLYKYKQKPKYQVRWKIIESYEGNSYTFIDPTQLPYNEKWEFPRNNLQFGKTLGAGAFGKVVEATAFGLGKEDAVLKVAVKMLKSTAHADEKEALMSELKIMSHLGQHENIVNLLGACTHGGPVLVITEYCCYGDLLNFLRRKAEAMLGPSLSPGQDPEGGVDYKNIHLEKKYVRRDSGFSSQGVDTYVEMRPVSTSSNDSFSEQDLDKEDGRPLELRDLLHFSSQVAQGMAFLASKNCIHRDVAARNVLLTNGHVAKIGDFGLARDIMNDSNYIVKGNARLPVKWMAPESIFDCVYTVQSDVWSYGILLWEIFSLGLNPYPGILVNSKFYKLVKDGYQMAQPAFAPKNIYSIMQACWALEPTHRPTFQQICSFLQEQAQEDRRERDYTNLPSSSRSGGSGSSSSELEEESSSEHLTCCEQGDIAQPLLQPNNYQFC
Sequence of Glycogen synthase kinase-3 beta (Homo sapiens) (P49841 whole entry, looked up): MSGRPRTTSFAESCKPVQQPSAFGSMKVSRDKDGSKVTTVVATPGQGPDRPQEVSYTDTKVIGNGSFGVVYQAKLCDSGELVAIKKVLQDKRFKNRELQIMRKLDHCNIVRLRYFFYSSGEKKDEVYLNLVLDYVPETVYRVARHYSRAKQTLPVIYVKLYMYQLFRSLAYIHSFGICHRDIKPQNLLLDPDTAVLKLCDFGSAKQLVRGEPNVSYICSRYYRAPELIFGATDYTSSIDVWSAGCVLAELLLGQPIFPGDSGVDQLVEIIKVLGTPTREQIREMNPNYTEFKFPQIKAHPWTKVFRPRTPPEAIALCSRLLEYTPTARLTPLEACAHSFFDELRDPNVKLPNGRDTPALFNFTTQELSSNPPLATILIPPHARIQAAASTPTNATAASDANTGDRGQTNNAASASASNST
Sequence of Homeodomain-interacting protein kinase 3 (Homo sapiens) (Q9H422 whole entry, looked up): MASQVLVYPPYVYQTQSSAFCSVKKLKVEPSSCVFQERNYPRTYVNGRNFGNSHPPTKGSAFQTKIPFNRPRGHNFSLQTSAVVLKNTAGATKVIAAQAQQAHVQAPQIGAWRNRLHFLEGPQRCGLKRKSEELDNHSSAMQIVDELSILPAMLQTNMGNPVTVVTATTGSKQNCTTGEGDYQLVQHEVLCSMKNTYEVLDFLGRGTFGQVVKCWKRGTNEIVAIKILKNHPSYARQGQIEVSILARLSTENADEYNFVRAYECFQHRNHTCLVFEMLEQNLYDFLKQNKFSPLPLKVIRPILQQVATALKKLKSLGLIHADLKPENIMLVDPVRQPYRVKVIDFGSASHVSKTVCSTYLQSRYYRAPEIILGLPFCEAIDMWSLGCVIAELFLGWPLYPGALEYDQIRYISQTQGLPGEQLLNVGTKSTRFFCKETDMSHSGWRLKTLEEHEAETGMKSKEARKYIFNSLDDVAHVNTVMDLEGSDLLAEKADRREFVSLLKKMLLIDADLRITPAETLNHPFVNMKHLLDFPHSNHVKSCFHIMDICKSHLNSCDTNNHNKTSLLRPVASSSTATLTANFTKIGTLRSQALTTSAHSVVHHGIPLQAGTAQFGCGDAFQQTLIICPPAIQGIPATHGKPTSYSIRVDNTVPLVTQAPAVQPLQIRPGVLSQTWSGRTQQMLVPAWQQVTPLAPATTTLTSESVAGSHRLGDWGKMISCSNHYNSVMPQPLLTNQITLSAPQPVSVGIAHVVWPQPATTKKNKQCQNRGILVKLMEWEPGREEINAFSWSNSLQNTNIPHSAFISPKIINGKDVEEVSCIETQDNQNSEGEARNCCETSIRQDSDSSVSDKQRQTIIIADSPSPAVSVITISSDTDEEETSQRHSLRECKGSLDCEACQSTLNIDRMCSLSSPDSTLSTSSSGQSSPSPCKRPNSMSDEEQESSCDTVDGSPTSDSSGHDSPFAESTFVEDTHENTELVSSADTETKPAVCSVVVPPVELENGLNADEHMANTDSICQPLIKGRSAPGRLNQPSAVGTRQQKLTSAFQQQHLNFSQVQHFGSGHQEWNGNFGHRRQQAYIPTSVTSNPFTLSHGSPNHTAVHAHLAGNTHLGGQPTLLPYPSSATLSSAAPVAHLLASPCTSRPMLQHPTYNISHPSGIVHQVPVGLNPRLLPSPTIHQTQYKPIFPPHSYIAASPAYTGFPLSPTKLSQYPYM
Sequence of G protein-coupled receptor kinase 5 (Homo sapiens) (P34947 whole entry, looked up): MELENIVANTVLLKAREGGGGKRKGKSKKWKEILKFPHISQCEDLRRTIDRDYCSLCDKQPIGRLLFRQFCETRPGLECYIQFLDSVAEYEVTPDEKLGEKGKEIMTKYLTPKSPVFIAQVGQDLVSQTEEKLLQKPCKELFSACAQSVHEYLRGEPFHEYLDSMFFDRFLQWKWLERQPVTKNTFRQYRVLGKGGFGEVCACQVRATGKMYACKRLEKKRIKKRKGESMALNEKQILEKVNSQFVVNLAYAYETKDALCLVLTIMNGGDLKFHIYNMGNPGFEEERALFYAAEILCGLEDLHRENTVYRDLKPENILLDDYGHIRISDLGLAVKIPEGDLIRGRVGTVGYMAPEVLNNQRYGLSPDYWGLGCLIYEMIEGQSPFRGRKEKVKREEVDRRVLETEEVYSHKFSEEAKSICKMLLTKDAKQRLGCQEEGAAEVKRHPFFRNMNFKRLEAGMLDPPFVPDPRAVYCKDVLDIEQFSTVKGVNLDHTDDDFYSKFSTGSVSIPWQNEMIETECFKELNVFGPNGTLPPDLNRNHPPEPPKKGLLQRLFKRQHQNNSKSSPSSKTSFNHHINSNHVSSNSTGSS
Sequence of G protein-coupled receptor kinase 6 (Homo sapiens) (P43250 whole entry, looked up): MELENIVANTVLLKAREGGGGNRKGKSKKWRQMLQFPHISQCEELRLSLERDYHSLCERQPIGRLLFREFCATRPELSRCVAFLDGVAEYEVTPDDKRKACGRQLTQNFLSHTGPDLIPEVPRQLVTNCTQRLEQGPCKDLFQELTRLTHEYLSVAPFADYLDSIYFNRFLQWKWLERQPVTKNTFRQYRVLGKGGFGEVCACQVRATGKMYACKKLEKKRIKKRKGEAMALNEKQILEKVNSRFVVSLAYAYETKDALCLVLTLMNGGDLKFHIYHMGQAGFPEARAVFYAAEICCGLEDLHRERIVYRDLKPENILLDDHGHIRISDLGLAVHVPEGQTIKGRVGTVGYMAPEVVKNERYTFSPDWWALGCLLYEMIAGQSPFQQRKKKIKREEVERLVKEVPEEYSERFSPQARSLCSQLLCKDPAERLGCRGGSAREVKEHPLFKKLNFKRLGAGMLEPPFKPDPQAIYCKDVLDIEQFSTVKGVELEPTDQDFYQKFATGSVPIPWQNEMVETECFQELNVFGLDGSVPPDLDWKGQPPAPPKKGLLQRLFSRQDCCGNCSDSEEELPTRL

In the case of `Cc1cccc(-c2[nH]c(C(C)(C)C)nc2-c2ccc3c(c2)OCO3)n1`, the residual activity is 90% in [1]; 105% in experiment [2]; 93% in experiment [3]; 96% in [4]; 83% in experiment [5]; 103% in experiment [6]. In addition, the residual activity in experiment [7] is 87%; in experiment [8], 97%; in experiment [9], 97%; in [10], 104%; in experiment [11], 93%; in experiment [12], 93%. Also, the residual activity in experiment [13] worked out at 102%; in experiment [14] it was 97%; in experiment [15], 96%.
As for `Nc1cccc(-c2cc3c(Oc4cccc(O)c4)ncnc3[nH]2)c1`, the residual activity in experiment [1] is 0%; in [16], 3%; in experiment [17] it was -1%; in experiment [2], 0%; in [3], -2%; in experiment [4], 42%. In addition, the residual activity in [5] was 8%; in [6], 93%; in experiment [7], 93%; in experiment [8], 92%; in experiment [9], 91%; in experiment [18], 27%. Further, the residual activity was 3% in [19]; 22% in [10]; 6% in experiment [11]; 95% in experiment [14]; 54% in [15].
Regarding `N#CCCc1ccc2c(c1)-c1[nH]c3ccc([N+](=O)[O-])cc3c1CC(=O)N2`, the residual activity was found to be 2% in experiment [1]; 24% in experiment [16]; 19% in experiment [17]; 17% in experiment [2]; 1% in experiment [3]; 2% in experiment [4]. Moreover, the residual activity in [5] was 2%; in experiment [18], 1%; in [19], 0%; in experiment [10] it was -3%; in [11], 0%; in experiment [14], 64%. Further, the residual activity in [15] is 24%.
In the case of `CN(C)CCCn1cc(C2=C(c3c[nH]c4ccccc34)C(=O)NC2=O)c2ccccc21`, the residual activity in experiment [16] was 50%; in [17] it was 30%; in [2], 102%; in experiment [3], 70%; in experiment [4], 75%; in experiment [5], 22%. Also, the residual activity amounted to 9% in experiment [6]; 32% in experiment [7]; 58% in experiment [8]; 7% in experiment [9]; 18% in experiment [18]; 2% in experiment [19]. In addition, the residual activity is 24% in experiment [10]; 3% in [11]; 90% in experiment [12]; 53% in experiment [13]; 69% in [14]; 21% in experiment [15]. In addition, the residual activity in experiment [20] stood at 87%.
Turning to `CO[C@H]1[C@@H](OC)C[C@H](C)[C@@H](OC)C2=CC(=O)C=C(NC(=O)/C(C)=C/C=C/[C@H](OC)[C@@H](OC(N)=O)/C(C)=C/[C@@H]1C)C2=O`, the residual activity was found to be 89% in [1]; 131% in [16]; 112% in experiment [17]; 88% in [2]; 96% in experiment [3]; 92% in [4]. The residual activity in [5] worked out at 81%; in experiment [6], 102%; in experiment [7], 89%; in experiment [8], 100%; in [9], 92%; in experiment [18] it was 100%. The residual activity turned out to be 109% in [19]; 92% in experiment [10]; 104% in experiment [11]; 102% in [12]; 104% in experiment [13]; 108% in experiment [14]. Moreover, the residual activity was determined as 92% in experiment [15] and 100% in experiment [20].
For `COc1cc2ncnc(Nc3ccc(Oc4ccccc4)cc3)c2cc1OC`, the residual activity in [1] was determined as 0%; in [16], 49%; in [17], 53%; in [2] it was 2%; in [3], 0%; in experiment [6] it was 104%. Moreover, the residual activity in experiment [7] was 88%; in experiment [8], 103%; in [9], 92%; in experiment [18], 91%; in experiment [19], 178%; in experiment [10], 84%. The residual activity in experiment [11] came out at 97%; in experiment [12], 102%; in [13], 106%; in experiment [14] it was 99%; in experiment [15], 99%; in experiment [20] it was 94%.
Turning to `c1ccc(-c2n[nH]cc2-c2ccnc3ccccc23)nc1`, the residual activity in [1] was determined as 10%; in experiment [16] it was 71%; in experiment [17], 76%; in experiment [2], 94%; in experiment [3] it was 22%; in experiment [4], 43%. Further, the residual activity turned out to be 27% in [5]; 103% in [6]; 87% in [7]; 93% in experiment [8]; 87% in [9]; 85% in experiment [10]. Further, the residual activity came out at 98% in experiment [12]; 105% in experiment [13]; 98% in [14]; 101% in experiment [15]; 100% in experiment [20].
Consider `COc1ccc(CNc2nc(N(CCO)CCO)nc3c2ncn3C(C)C)cc1`, for which the residual activity was determined as 30% in [1]; 91% in experiment [16]; 69% in experiment [17]; 70% in experiment [2]; 90% in [3]; 78% in experiment [4]. The residual activity turned out to be 78% in experiment [5]; 93% in experiment [6]; 86% in [7]; 76% in experiment [8]; 69% in experiment [9]; 74% in experiment [18]. The residual activity is 75% in experiment [19]; 91% in [10]; 102% in experiment [11]; 102% in experiment [12]; 88% in experiment [13]; 98% in experiment [14]. Further, the residual activity in experiment [15] amounted to 82%; in experiment [20] it was 105%.
